Measurements taken from PubChem BioAssay AID651657 (Broad Institute, 2012).
Entries with a potency or affinity are not part of this list. Activity calls are given as the source filed them.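 The calls were made as follows: active = signal falls, with fitted half-maximal concentration at most twice the top valid dose tested; inconclusive = flat curve with partial signal loss, or poor curve fit; inactive = the rest, including signal rising instead.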

These compounds were tested against DNA repair and recombination protein RAD54-like (Homo sapiens) (UniProt Q92698) (assay: RAD54 Holliday junction migration blockers – biochemical, fluorescence, cherry-picked samples, dose series, confirmation (AID 651657)). Conditions: RAD54 branch migration, FAM/BHQ fluorescence, 60 min; series mostly up to 50 µM.
Sequence of DNA repair and recombination protein RAD54-like (Homo sapiens) (Q92698 whole entry, looked up): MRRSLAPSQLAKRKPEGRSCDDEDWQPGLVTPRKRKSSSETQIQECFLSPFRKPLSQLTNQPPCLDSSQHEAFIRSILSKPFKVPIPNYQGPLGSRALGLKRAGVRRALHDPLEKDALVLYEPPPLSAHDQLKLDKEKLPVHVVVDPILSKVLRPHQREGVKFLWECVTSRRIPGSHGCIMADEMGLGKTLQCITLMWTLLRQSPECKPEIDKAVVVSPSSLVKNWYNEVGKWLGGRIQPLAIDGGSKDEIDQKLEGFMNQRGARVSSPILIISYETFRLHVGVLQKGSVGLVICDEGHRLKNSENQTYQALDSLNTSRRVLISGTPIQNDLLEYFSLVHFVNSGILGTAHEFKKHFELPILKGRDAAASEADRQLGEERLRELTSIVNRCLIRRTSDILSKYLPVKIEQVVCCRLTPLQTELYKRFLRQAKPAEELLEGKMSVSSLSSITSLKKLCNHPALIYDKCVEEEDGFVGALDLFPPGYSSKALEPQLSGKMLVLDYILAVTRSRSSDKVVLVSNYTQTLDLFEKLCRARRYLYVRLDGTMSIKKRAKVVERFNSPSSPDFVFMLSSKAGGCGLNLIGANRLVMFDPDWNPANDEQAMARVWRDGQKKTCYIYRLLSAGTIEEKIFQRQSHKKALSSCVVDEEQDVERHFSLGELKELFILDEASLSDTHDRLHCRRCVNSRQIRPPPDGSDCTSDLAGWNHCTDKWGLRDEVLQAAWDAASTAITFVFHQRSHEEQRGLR

outcome, inactive:
CCN1CCN(c2cc(C)c3cc(NC(=S)N4CCC5(CC4)OCCO5)ccc3n2)CC1, C(=C/c1nccc2c1[nH]c1ccccc12)/c1ccc2c(c1)OCO2, CCCC(c1nnnn1Cc1ccc(OC)cc1)N1CCN(c2ccccc2)CC1 (stereo not drawn), O=C(Nc1ccc2c(c1)OCO2)c1cc(-c2ccncc2)nc2ccccc12, COC(=O)Nc1nnc(COc2ccccc2)s1, CCOC(=O)C1C(=O)NC(N2CCN(c3ccccc3)CC2)=NC1c1ccco1 (stereo not drawn), Cc1ccc(S(=O)(=O)NCCCNS(=O)(=O)c2ccccc2[N+](=O)[O-])cc1, CCN1CCN(c2cc(C)c3cc(NC(=S)N4CCCC(C)C4)ccc3n2)CC1 (stereo not drawn), Cc1ccc(S(=O)(=O)CCSc2ccc(C(F)(F)F)cn2)cc1, COc1ccccc1C1=NOC(Cn2c(NCCCO)nc3c2c(=O)n(C)c(=O)n3C)C1 (stereo not drawn), CCOC(=O)c1[nH]c2cc3c(cc2c1CCCN1C(=O)c2ccccc2C1=O)OCCO3, COC(=O)C1=C(C)Nc2nc3ccccc3n2C1c1ccccc1F (stereo not drawn), O=c1cc(CSc2n[nH]c(=O)n2C2CC2)c2ccc(O)cc2o1, Cc1cccc(Cn2c(Sc3nc(C)cs3)nc3c2c(=O)[nH]c(=O)n3C)c1, O=C(CS(=O)(=O)c1ccccc1)Nc1ccc(Br)cn1, O=C1C(c2ccc(F)cc2)N(C2CCCCC2)C(=O)CN1C1CCCC1 (stereo not drawn), CCC(=O)N(Cc1cc2cc(OC)ccc2[nH]c1=O)c1cc(C)ccc1C, O=C(NN1CCOCC1)c1cc(-c2ccc(Cl)c(Cl)c2)nc2ccccc12, CN1CCN(CC(=O)Nc2nc(-c3c[nH]c4ccccc34)cs2)CC1, Cc1ccnc(SCC(=O)Nc2sc3c(c2C#N)CCC(C(C)(C)C)C3)n1 (stereo not drawn), COc1ccccc1C(=O)C(O)c1ccccc1OC (stereo not drawn), COc1ccccc1CNC(=O)c1cccs1, COc1ccc(N2C(=O)CSC23CCCCC3)cc1
